Consider 40 molecules from the supplement of paper PMC7156485.

± gives the standard deviation of the averaged measurements.
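Also: TDF denotes transformed human dermal fibroblasts of mesenchymal origin.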

This assay relates to HCC1569. Description: cell number relative to DMSO (% of DMSO); higher = more cells (less growth inhibition / toxicity). The conditions noted are these: concentration: 10 µM; 24 h. The procedure, abridged:
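H1.0 nuclear intensity or cell number is expressed as percent of the plate control, with the median of replicates taken. HCC1569 and TDF cells were treated with compounds at 10 µM for 24 h at 37 °C, in triplicate, then fixed and immunostained for H1.0 with DAPI as a nuclear stain. HCC1569 values were smoothed to correct for positional effects.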
For `CC(C)=CCCC(C)=CCOc1ccc2ccc(=O)oc2c1` [Auraptene], the cell number amounted to 105. With `CN(C)CCOc1ccc(-c2nc(=c3ccc4c(c3)CCC=4N=O)c(=C3C=CNC=C3)[nH]2)cc1`, the cell number amounted to 88.6. As for `CC1=C(C(=O)O)N2C(=O)C(NC(=O)C(N)C3=CCC=CC3)C2SC1` (stereo not given) [Cephadrine], the figure is 100; as for `CCC=CCC=CCC=CCCCCCCCCCCCC(=O)O` [Docosatrienoic acid], 101 ± 2.4; as for `CCCCCC(=O)C=CC1C(O)CC(O)C1CC=CCCCC(=O)O` (stereo not given) [15-keto-prostaglandin F2a], 101.

With `O=c1c(O)c(-c2ccccc2)oc2cc(O)cc(O)c12` [Galangine], the cell number is 98.1. Under `CN(C)c1nc(N)c(C(=O)N=C(N)N)nc1Cl.Cl` [5-(N,N-Dimethyl)amiloride hydrochloride] stands 99.9. As for `N[C@@H](Cc1ccc(O)c(O)c1)C(=O)O` [L-3,4-Dihydroxyphenylalanine], the figure is 100. Under `CC(C=CC1=C(C)CCCC1(C)C)=CC=CC(C)=CC(=O)O` [13-cis-retinoic acid] stands 102; under `CCCCCCCCCCCCCCCC(=O)OCC(O)C1OC(=O)C(O)=C1O` (stereo not given) [Ascorbyl palmitate], 98.6. Regarding `NC(=O)CC[C@H](N)C(=O)O` [L-Glutamine], the cell number was 100. Under `CC1(C)CCC(NC(=O)C(N)CCC(=O)O)CC1` (stereo not given) stands 103; under `C[N+](C)(C)CCOC(=O)CCC(=O)OCC[N+](C)(C)C.O.O.[Cl-].[Cl-]`, 103.

In turn, `C[N+](C)(C)CCCCCC[N+](C)(C)C.[Br-].[Br-]` [Hexamethonium bromide] showed a cell number of 104. Turning to `CCCCOC(=O)NS(=O)(=O)c1sc(CC(C)C)cc1-c1ccc(Cn2c(CC)nc3c(C)cc(C)nc32)cc1`, the cell number worked out at 99.7.

In turn, `CC(=O)SCC[N+](C)(C)C.[Cl-]` [Acetylthiocholine chloride] came in with a cell number of 102. Under `O=C1Nc2ccc(Cl)cc2C1=Cc1cc(Cl)c(O)c(Cl)c1` [PKR Inhibitor, Negative Control] stands 101. As for `C#CC1(O)CCC2C3CCC4=CC(=O)CCC4C3CCC21C` (stereo not given) [Norethindrone], the figure is 96.5. As for `O=NN(CCCl)C(=O)NC1CCCCC1` [Lomustine], the figure is 104; as for `CCCCCC(O)C=CC1C=CC(=O)C1CC=CCCCC(=O)O` (stereo not given) [Prostaglandin A2], 103. Turning to `COc1cc2c(cc1OC)-c1cc(=Nc3c(C)cc(C)cc3C)n(C)c(=O)n1CC2.Cl` [Trequinsin.HCl], the cell number was determined as 102. For `Cn1c(=O)c2[nH]c(C3CCCC3)nc2n(C)c1=O` [8-Cyclopentyl-1,3-dimethylxanthine], the cell number came to 97.7.

As for `N[C@@H](CC(=O)O)C(=O)O` [L-Aspartic acid], the cell number turned out to be 104. Under `Nc1ncnc2c1C(=O)N(c1ccc(C3CCC(CC(=O)O)CC3)cc1)CCO2` (stereo not given) stands 103. Under `Cc1c(C(=O)O)c(O)cc2c1C(=O)c1c(O)c(C3OC(CO)C(O)C(O)C3O)c(O)c(O)c1C2=O` (stereo not given) [Carminic acid] stands 101. The molecule `CC(C)C(CO)Nc1nc(Nc2cc(N)cc(Cl)c2)c2ncn(C(C)C)c2n1` (stereo not given) [Aminopurvalanol A] returned a cell number of 65.5.

`Cl.NCc1c[nH]c(=S)n1[C@H]1CCc2c(F)cc(F)cc2C1` yielded a cell number of 99.6. As for `CC(C(=O)O)c1ccc(-c2ccccc2)c(F)c1` (stereo not given) [Flurbiprofen], the figure is 98.6; as for `C[C@]12CCC(=O)C=C1CC[C@@H]1[C@@H]2[C@@H](O)C[C@@]2(C)[C@H]1CC[C@]2(O)C(=O)COC(=O)CCC(=O)[O-].[Na+]`, 96.3; as for `Cc1ccc(-c2cc(C(F)(F)F)nn2-c2ccc(S(N)(=O)=O)cc2)cc1` [Celecoxib], 97.7.

On to `CN(C)NN=C1N=CN=C1C(N)=O` [Dacarbazine], for which the cell number was determined as 102. Under `O=C(Nc1c(Cl)cncc1Cl)c1ccc(OC(F)F)c(OCC2CC2)c1` stands 99.9; under `O=S(=O)(O)C1CCNCC1` [Piperidine-4-sulphonic acid], 92.6. With `CC(CSC(=O)c1ccccc1)C(=O)N1CC(Sc2ccccc2)CC1C(=O)[O-].CC(CSC(=O)c1ccccc1)C(=O)N1CC(Sc2ccccc2)CC1C(=O)[O-].[Ca+2]` (stereo not given), the cell number is 106.

In turn, `Nc1ccc(C(=O)Nc2cccc(-c3nc(N4CCOCC4)c4oc5ncccc5c4n3)c2)cn1` [PIKfyve Inhibitor] showed a cell number of 63.9.

Take `CC(C)=CCC(OC(=O)C=C(C)C)C1=CC(=O)c2c(O)ccc(O)c2C1=O` (stereo not drawn) [Shikonin beta,beta-dimethylacrylate]: the cell number was found to be 25.4. Under `CCCCCC(O)C=CC=O` (racemic) stands 99.2.

With `O=C1CCCC(=O)C1C(=O)c1ccc(C(F)(F)F)cc1[N+](=O)[O-]` [2-[2-nitro-4-(trifluoromethyl)benzoyl]-1,3-cyclohexanedione], the cell number was determined as 96.1. Under `CS(=O)(=O)O.Cc1ccc(NC(=O)c2ccc(CN3CCN(C)CC3)cc2)cc1Nc1nccc(-c2cccnc2)n1` [Imatinib] stands 93.4.

With `CCC(C)(C)c1ccc(CC(C)CN2CC(C)OC(C)C2)cc1` (stereo not given) [Amorolfine], the cell number came out at 94.1.
